# Experimental data reported in PMC7862700, “An all-to-all approach to the identification of sequence-specific readers for epigenetic DNA modifications on cytosine”.
# Key:
# Assay in all cases: DAPPL (digital affinity profiling via proximity ligation, sequencing); 10 mM Tris-HCl pH 7.5, 50 mM NaCl, 1 mM DTT, 4% glycerol, room temperature, 30 min; GST-TFs on glutathione beads, 16-mer random dsDNA library, 0.1% formaldehyde crosslink after washing; high values mean tight binding
# [1] = target: T1, FLI1 (Homo sapiens, UniProt Q01543 1-452); settings: protein: recombinant; tags: N-terminal GST; dsDNA, one strand shown
# T1 sequence: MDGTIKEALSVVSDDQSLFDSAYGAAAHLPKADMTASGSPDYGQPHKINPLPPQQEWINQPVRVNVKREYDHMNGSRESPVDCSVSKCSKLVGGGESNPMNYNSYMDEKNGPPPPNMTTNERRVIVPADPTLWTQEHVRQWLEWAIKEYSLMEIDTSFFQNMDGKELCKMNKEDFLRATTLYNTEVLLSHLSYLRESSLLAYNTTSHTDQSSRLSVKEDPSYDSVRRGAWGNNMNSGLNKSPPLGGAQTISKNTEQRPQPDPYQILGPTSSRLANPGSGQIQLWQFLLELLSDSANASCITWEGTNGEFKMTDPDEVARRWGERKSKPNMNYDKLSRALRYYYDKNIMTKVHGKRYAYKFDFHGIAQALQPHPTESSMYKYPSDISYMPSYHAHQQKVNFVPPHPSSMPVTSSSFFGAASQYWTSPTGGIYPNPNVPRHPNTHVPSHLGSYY
# How it was run: (§1)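 Pools of DNA-barcoded human transcription factors, expressed in yeast as GST fusions on glutathione beads and combined with a tag-only sample, were incubated with 200 nmole of a 16-mer random double-stranded DNA library. Incubation took 30 min at room temperature in Tris/NaCl/DTT/glycerol buffer and was followed by washing, 0.1% formaldehyde crosslinking, proximity ligation (BsaI/T4 ligase, 1 h, 37 °C), PCR amplification and sequencing on an Illumina NextSeq500. Binding signal is the ratio of a hexamer's read frequency for a factor to its frequency for the tag-only sample.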
# [2] = target: T2, ELK1 (Homo sapiens, UniProt P19419 1-428); settings: protein: recombinant; tags: N-terminal GST; dsDNA, one strand shown
# T2 sequence: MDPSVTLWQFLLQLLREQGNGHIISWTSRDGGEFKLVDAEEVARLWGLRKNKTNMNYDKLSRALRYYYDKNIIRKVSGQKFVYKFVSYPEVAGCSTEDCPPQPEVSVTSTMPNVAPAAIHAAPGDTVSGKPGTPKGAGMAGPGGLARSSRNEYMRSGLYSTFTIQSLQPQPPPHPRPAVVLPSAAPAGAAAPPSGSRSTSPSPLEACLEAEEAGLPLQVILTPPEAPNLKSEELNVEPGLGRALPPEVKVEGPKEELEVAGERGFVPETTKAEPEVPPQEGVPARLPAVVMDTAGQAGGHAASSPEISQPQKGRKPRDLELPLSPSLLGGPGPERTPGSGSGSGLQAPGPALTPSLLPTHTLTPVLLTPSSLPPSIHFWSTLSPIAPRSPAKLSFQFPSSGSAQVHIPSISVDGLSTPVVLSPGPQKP
# How it was run: as §1
# [3] = target: T3, GABPA (Homo sapiens, UniProt Q06546 1-454); settings: protein: recombinant; tags: N-terminal GST; dsDNA, one strand shown
# T3 sequence: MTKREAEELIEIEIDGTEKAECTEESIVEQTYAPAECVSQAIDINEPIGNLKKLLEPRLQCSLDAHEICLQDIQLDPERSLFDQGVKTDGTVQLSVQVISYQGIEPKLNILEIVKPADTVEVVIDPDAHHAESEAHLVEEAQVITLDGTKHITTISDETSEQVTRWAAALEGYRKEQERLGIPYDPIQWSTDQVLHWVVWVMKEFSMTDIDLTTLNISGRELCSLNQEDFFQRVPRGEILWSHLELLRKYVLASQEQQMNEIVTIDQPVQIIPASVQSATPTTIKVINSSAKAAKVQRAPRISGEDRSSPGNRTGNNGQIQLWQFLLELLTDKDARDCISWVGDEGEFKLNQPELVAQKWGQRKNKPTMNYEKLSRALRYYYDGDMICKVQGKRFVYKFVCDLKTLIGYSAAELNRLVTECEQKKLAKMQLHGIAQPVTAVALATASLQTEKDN
# How it was run: as §1
# [4] = target: T4, ERG (Homo sapiens, UniProt P11308 1-479); settings: protein: recombinant; tags: N-terminal GST; dsDNA, one strand shown
# T4 sequence: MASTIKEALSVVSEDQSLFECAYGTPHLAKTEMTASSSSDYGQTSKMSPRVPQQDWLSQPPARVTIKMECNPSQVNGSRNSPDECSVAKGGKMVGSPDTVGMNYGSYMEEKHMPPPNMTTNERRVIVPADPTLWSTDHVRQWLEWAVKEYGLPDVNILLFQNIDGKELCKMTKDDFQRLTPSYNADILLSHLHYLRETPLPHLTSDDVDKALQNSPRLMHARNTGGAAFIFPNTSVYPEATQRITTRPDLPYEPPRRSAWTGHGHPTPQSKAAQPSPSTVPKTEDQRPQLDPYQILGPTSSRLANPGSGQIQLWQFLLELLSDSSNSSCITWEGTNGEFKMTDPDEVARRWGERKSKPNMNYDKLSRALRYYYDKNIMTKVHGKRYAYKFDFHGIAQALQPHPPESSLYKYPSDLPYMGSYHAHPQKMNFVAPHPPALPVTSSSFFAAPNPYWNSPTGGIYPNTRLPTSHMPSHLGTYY
# How it was run: as §1
# [5] = target: ELF1 (Homo sapiens, UniProt P32519 1-619); settings: protein: recombinant; tags: N-terminal GST; dsDNA, one strand shown
# How it was run: as §1
# [6] = target: T5, EHF (Homo sapiens, UniProt Q9NZC4 1-300); settings: protein: recombinant; tags: N-terminal GST; dsDNA, one strand shown
# T5 sequence: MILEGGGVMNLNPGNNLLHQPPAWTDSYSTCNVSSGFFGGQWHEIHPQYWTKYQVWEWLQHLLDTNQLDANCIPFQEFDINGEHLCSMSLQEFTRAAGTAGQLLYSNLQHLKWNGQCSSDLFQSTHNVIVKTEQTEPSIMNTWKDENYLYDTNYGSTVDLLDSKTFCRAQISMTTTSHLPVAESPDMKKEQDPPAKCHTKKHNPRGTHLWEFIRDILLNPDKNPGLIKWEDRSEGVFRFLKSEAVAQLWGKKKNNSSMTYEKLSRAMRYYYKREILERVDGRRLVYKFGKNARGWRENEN
# How it was run: as §1
# [7] = target: SPI1 (Homo sapiens, UniProt P17947 1-270); settings: protein: recombinant; tags: N-terminal GST; dsDNA, one strand shown
# How it was run: as §1
# [8] = target: SPIB (Homo sapiens, UniProt Q01892 1-262); settings: protein: recombinant; tags: N-terminal GST; dsDNA, one strand shown
# How it was run: as §1
# [9] = target: T6, ELK3 (Homo sapiens, UniProt P41970 1-407); settings: protein: recombinant; tags: N-terminal GST; dsDNA, one strand shown
# T6 sequence: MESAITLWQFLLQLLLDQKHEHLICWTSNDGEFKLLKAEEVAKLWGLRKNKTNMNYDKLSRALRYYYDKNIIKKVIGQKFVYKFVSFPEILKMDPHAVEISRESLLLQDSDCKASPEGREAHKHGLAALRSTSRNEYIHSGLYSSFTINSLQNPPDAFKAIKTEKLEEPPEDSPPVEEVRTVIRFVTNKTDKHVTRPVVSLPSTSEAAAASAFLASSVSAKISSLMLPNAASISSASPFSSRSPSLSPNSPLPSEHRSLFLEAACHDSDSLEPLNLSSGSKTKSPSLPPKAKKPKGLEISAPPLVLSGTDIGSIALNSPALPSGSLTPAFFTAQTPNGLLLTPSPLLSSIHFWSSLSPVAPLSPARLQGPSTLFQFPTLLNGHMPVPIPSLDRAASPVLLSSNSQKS
# How it was run: as §1
# [10] = target: T7, FEV (Homo sapiens, UniProt Q99581 1-238); settings: protein: recombinant; tags: N-terminal GST; dsDNA, one strand shown
# T7 sequence: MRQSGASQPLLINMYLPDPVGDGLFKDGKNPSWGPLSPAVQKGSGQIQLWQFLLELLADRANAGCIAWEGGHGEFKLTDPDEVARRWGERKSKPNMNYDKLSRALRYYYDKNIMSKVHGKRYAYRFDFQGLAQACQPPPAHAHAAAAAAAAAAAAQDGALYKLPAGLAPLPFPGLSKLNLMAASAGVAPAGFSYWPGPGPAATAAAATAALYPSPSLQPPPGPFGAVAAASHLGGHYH
# How it was run: as §1
# [11] = target: ETV5 (Homo sapiens, UniProt P41161 1-510); settings: protein: recombinant; tags: N-terminal GST; dsDNA, one strand shown
# How it was run: as §1
# [12] = target: HSF1 (Homo sapiens, UniProt Q00613 1-529); settings: protein: recombinant; tags: N-terminal GST; chain copies: 3; dsDNA, one strand shown
# How it was run: as §1
# [13] = target: T8, SPIC (Homo sapiens, UniProt Q8N5J4 1-248); settings: protein: recombinant; tags: N-terminal GST; dsDNA, one strand shown
# T8 sequence: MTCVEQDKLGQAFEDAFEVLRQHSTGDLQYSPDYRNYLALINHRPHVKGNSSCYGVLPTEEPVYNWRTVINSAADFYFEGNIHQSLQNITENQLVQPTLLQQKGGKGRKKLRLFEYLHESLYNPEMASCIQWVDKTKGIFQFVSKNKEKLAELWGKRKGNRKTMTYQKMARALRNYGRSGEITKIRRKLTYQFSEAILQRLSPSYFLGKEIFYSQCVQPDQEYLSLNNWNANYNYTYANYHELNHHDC
# How it was run: as §1
# [14] = target: ELF4 (Homo sapiens, UniProt Q99607 1-663); settings: protein: recombinant; tags: N-terminal GST; dsDNA, one strand shown
# How it was run: as §1
# [15] = target: T9, ELK4 (Homo sapiens, UniProt P28324-2 1-405); settings: protein: recombinant; tags: N-terminal GST; dsDNA, one strand shown
# T9 sequence: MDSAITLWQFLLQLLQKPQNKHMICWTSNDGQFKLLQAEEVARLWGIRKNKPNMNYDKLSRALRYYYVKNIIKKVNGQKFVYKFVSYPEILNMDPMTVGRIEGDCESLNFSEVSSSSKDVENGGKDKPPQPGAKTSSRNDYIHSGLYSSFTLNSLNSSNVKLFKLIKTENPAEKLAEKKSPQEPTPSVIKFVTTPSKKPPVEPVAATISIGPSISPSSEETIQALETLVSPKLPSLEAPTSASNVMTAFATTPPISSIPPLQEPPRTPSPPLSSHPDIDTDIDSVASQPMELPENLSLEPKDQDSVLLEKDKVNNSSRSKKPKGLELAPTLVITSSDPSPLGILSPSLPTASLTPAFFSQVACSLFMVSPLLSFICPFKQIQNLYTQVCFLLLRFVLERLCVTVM
# How it was run: as §1
# [16] = target: T10, ETV2 (Homo sapiens, UniProt O00321 1-342); settings: protein: recombinant; tags: N-terminal GST; dsDNA, one strand shown
# T10 sequence: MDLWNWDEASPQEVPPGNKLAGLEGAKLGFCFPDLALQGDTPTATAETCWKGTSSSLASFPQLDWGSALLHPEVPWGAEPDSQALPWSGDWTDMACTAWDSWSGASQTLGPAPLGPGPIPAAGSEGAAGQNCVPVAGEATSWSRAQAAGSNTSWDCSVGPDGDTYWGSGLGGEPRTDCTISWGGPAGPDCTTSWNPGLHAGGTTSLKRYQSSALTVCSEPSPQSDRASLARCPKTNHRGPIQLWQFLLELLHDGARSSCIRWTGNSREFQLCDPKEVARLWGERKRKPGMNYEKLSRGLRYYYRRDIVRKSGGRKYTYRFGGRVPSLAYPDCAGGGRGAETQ
# How it was run: as §1
# [17] = target: T11, ELF3 (Homo sapiens, UniProt P78545 1-371); settings: protein: recombinant; tags: N-terminal GST; dsDNA, one strand shown
# T11 sequence: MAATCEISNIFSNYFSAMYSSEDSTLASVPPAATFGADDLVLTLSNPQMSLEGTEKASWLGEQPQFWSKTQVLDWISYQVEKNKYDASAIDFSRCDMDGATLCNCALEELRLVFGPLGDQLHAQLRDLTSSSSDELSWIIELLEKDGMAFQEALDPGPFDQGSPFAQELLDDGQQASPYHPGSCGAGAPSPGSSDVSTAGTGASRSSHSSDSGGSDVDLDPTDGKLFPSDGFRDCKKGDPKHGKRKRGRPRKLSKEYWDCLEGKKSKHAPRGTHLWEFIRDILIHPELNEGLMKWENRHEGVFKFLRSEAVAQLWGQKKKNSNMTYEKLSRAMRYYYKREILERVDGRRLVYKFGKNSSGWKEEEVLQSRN
# How it was run: as §1
# [18] = target: CRX (Homo sapiens, UniProt O43186 1-299); settings: protein: recombinant; tags: N-terminal GST; dsDNA, one strand shown
# How it was run: as §1
# [19] = target: ETV1 (Homo sapiens, UniProt P50549 1-477); settings: protein: recombinant; tags: N-terminal GST; dsDNA, one strand shown
# How it was run: as §1
# Sequence of ELF1 (P32519 whole entry): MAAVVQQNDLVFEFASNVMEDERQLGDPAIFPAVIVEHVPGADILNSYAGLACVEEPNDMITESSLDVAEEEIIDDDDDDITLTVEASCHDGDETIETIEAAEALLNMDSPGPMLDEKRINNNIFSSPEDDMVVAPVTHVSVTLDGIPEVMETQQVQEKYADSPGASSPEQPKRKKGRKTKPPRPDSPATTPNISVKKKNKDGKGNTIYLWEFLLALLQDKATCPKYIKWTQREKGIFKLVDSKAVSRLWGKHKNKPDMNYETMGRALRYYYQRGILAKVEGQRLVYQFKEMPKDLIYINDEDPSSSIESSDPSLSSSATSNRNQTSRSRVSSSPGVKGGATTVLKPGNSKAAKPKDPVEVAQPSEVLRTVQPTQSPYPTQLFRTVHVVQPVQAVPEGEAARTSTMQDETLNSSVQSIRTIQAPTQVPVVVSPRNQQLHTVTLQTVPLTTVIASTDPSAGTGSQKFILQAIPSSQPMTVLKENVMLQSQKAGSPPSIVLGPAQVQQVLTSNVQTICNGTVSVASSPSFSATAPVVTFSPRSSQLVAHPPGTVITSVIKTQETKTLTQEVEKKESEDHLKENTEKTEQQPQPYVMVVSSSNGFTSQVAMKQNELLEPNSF
# Sequence of HSF1 (Q00613 whole entry): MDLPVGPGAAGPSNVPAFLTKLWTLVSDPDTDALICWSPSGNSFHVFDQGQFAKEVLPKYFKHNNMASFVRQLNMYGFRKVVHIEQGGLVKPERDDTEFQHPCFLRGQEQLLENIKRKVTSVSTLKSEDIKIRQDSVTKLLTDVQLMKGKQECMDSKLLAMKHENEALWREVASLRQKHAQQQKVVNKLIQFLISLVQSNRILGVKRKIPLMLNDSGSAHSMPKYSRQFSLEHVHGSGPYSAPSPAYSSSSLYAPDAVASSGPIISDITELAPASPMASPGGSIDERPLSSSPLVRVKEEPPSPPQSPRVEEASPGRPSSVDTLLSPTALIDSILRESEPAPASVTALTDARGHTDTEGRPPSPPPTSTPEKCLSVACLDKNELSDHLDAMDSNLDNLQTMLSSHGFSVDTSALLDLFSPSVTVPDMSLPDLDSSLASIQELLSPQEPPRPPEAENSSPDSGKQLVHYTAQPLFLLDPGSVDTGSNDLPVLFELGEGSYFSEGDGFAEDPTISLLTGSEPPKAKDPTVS
# Sequence of ELF4 (Q99607 whole entry): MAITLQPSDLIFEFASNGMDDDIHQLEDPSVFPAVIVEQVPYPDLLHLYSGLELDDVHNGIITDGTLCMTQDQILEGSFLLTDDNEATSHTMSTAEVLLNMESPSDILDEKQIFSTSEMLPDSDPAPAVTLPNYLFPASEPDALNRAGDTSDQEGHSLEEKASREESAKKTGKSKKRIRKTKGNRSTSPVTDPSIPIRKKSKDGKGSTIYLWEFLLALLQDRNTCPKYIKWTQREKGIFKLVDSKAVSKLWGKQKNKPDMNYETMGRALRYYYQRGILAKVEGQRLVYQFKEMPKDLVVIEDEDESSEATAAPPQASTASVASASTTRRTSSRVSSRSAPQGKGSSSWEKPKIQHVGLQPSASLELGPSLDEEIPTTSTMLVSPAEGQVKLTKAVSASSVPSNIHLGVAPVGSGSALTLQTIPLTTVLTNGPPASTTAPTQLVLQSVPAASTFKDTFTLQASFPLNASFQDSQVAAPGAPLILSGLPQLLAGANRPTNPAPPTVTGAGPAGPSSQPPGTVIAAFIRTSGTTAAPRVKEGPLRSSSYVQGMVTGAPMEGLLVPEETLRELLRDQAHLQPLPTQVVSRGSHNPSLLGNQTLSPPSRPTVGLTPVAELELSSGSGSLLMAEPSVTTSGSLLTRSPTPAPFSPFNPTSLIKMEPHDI
# Sequence of CRX (O43186 whole entry): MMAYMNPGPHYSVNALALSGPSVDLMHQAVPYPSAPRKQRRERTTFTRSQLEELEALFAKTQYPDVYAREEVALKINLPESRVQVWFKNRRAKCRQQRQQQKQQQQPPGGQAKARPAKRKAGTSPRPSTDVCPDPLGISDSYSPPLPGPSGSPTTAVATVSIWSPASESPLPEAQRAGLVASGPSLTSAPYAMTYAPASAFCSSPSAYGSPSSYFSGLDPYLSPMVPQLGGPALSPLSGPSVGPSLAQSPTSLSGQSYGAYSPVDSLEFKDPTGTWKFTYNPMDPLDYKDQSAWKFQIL
# Sequence of ETV1 (P50549 whole entry): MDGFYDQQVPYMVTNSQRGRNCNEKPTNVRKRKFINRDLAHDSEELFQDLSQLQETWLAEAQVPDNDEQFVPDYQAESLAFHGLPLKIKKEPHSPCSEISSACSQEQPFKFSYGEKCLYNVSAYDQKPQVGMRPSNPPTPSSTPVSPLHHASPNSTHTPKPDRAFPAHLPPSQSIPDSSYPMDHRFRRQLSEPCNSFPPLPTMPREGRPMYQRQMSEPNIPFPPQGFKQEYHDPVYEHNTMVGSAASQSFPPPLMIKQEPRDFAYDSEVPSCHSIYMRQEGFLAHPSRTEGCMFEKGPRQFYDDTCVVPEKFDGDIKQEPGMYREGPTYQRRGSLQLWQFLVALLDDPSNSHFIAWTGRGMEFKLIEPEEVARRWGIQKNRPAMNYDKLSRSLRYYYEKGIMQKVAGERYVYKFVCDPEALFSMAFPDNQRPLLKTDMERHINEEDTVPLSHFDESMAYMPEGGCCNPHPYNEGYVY
# Sequence of SPIB (Q01892 whole entry): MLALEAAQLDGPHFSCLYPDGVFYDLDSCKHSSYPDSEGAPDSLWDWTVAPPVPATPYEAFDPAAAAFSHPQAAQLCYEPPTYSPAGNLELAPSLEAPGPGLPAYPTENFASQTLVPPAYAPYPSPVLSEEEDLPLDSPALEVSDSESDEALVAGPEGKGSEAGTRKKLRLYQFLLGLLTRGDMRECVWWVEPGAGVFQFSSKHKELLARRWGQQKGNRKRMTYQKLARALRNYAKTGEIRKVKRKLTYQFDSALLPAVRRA
# Sequence of ETV5 (P41161 whole entry): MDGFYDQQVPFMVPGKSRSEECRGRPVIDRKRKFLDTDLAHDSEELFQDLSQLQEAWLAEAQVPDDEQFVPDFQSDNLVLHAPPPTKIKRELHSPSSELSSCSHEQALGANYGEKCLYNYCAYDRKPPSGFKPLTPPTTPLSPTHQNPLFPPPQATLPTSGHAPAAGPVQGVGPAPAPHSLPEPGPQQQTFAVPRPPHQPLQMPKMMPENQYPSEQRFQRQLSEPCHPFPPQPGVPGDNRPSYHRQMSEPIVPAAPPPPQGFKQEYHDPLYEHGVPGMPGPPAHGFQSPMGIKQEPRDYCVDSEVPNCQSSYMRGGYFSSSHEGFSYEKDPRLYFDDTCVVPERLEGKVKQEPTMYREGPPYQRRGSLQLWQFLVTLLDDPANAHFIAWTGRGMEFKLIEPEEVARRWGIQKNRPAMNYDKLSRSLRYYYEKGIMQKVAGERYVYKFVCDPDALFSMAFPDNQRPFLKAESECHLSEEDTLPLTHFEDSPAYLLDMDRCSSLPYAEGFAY
sequence,measurement,setting,value
CAAATA,binding signal,[1],"1.04 fold enrichment (6-mer frequency, TF over GST control)"
same,binding signal,[2],"1.13 fold enrichment (6-mer frequency, TF over GST control)"
same,binding signal,[3],"1.18 fold enrichment (6-mer frequency, TF over GST control)"
same,binding signal,[4],"1.19 fold enrichment (6-mer frequency, TF over GST control)"
same,binding signal,[5],"1.17 fold enrichment (6-mer frequency, TF over GST control)"
same,binding signal,[6],"1.14 fold enrichment (6-mer frequency, TF over GST control)"
same,binding signal,[7],"1.14 fold enrichment (6-mer frequency, TF over GST control)"
same,binding signal,[8],"1.19 fold enrichment (6-mer frequency, TF over GST control)"
same,binding signal,[9],"1.11 fold enrichment (6-mer frequency, TF over GST control)"
same,binding signal,[10],"1.14 fold enrichment (6-mer frequency, TF over GST control)"
same,binding signal,[11],"1.14 fold enrichment (6-mer frequency, TF over GST control)"
same,binding signal,[12],"1.14 fold enrichment (6-mer frequency, TF over GST control)"
same,binding signal,[13],"1.09 fold enrichment (6-mer frequency, TF over GST control)"
same,binding signal,[14],"1.16 fold enrichment (6-mer frequency, TF over GST control)"
same,binding signal,[15],"1.02 fold enrichment (6-mer frequency, TF over GST control)"
same,binding signal,[16],"1.06 fold enrichment (6-mer frequency, TF over GST control)"
same,binding signal,[17],"1.4 fold enrichment (6-mer frequency, TF over GST control)"
same,binding signal,[18],"1.24 fold enrichment (6-mer frequency, TF over GST control)"
same,binding signal,[19],"1.12 fold enrichment (6-mer frequency, TF over GST control)"
